Data published in PubChem BioAssay (NCI).
About 83,000 compounds went through this panel and 20% of them were active in at least one assay; those are over-represented in the sample as a whole.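 For each line, cells grew in 96-well plates with the test compound present at a single concentration for 48 hours.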 The source made the active and inactive calls. How the source made its calls: active means growth percent below 10; inactive means the rest.

Assays:
Assay in all cases: NCI-60 one-dose screen, 48 h (100 = growth as untreated, 0 = no growth, -100 = all killed)
Conditions in all cases: 10 µM unless noted
NCI-H23 lung = system: NCI-H23 lung
NCI-H226 lung = system: NCI-H226 lung
NCI-H322M lung = system: NCI-H322M lung
HOP-62 NSCLC = system: HOP-62 NSCLC
NCI-H460 lung = system: NCI-H460 lung
HOP-92 NSCLC = system: HOP-92 NSCLC
NCI-H522 lung = system: NCI-H522 lung
A549/ATCC NSCLC = system: A549/ATCC NSCLC
786-0 renal = system: 786-0 renal
COLO 205 colon = system: COLO 205 colon
DU-145 prostate = system: DU-145 prostate
K-562 leukemia = system: K-562 leukemia
MALME-3M melanoma = system: MALME-3M melanoma
MDA-MB-231 breast = system: MDA-MB-231 breast
RXF 393 renal = system: RXF 393 renal
SF-268 CNS = system: SF-268 CNS
SF-295 CNS = system: SF-295 CNS
SF-539 CNS = system: SF-539 CNS
UACC-257 melanoma = system: UACC-257 melanoma

Measured: growth

O=C(O)c1ccc(CO)o1
inactive: NCI-H23 lung 110% | NCI-H226 lung 106% | NCI-H322M lung 105% | HOP-62 NSCLC 113% | NCI-H460 lung 101% | HOP-92 NSCLC 91.5% | NCI-H522 lung 86.4% | A549/ATCC NSCLC 93.6% | 786-0 renal 77.8% | COLO 205 colon 115% | DU-145 prostate 113% | K-562 leukemia 109% | MALME-3M melanoma 113% | MDA-MB-231 breast 112% | RXF 393 renal 104% | SF-268 CNS 109% | SF-295 CNS 102% | SF-539 CNS 99.6% | UACC-257 melanoma 85.5%

Cc1ccc(S(=O)(=O)NN/C(N)=N\S(=O)(=O)c2cc(C)c(Cl)cc2SCc2ccccc2)cc1
inactive: NCI-H23 lung 90.6% | NCI-H226 lung 90.4% | NCI-H322M lung 168% | HOP-62 NSCLC 82.4% | NCI-H460 lung 110% | HOP-92 NSCLC 71% | NCI-H522 lung 29.9% | A549/ATCC NSCLC 56.7% | 786-0 renal 93.4% | COLO 205 colon 115% | DU-145 prostate 115% | K-562 leukemia 57.8% | MALME-3M melanoma 76.1% | MDA-MB-231 breast 92.5% | SF-268 CNS 102% | SF-295 CNS 95% | SF-539 CNS 73.9% | UACC-257 melanoma 97.3%
active: RXF 393 renal 8.06%

Cc1nc(Nc2ccc(NC(=S)Nc3ccccc3)cc2)nc2nc(Nc3cccc(Cl)c3)[nH]c(=O)c12
active: RXF 393 renal -12.9%
inactive: NCI-H23 lung 92.4% | NCI-H226 lung 99.2% | NCI-H322M lung 183% | HOP-62 NSCLC 91.7% | NCI-H460 lung 114% | HOP-92 NSCLC 60.4% | NCI-H522 lung 34.4% | A549/ATCC NSCLC 86.1% | 786-0 renal 98.7% | COLO 205 colon 122% | DU-145 prostate 123% | K-562 leukemia 71.8% | MALME-3M melanoma 120% | MDA-MB-231 breast 84.7% | SF-268 CNS 104% | SF-295 CNS 116% | SF-539 CNS 67.5% | UACC-257 melanoma 98.9%

CN(C)c1ccc(-c2cc(-c3ccc(Nc4nc(Nc5ccccc5)nc(Nc5ccc(Cl)cc5)n4)cc3)nc(N)n2)cc1
active: HOP-92 NSCLC -3.41%
inactive: NCI-H23 lung 48% | NCI-H226 lung 59% | NCI-H322M lung 66.3% | HOP-62 NSCLC 33.1% | NCI-H460 lung 41.7% | NCI-H522 lung 55.6% | A549/ATCC NSCLC 43.4% | 786-0 renal 10.6% | COLO 205 colon 58.1% | DU-145 prostate 61.4% | K-562 leukemia 10.8% | MALME-3M melanoma 57% | MDA-MB-231 breast 41.8% | RXF 393 renal 53.8% | SF-268 CNS 50.8% | SF-295 CNS 36.5% | SF-539 CNS 60.8% | UACC-257 melanoma 55.3%

Nc1c(C(=O)c2ccccc2)nnc2ncnn12
inactive: NCI-H23 lung 95.6% | NCI-H226 lung 94.5% | NCI-H322M lung 98.2% | HOP-62 NSCLC 97% | NCI-H460 lung 106% | HOP-92 NSCLC 95.2% | NCI-H522 lung 88.5% | A549/ATCC NSCLC 95.2% | 786-0 renal 97.2% | COLO 205 colon 103% | DU-145 prostate 106% | K-562 leukemia 97.1% | MALME-3M melanoma 107% | MDA-MB-231 breast 93% | RXF 393 renal 110% | SF-268 CNS 102% | SF-295 CNS 103% | SF-539 CNS 117% | UACC-257 melanoma 95.4%

CC1(C)CC(=O)c2c(ccc(C(=O)C[C@H](N)CO)c2N)O1
inactive: NCI-H23 lung 54.4% | NCI-H226 lung 58.3% | NCI-H322M lung 15% | HOP-62 NSCLC 22% | HOP-92 NSCLC 53.7% | NCI-H522 lung 46.2% | A549/ATCC NSCLC 34.7% | 786-0 renal 77.5% | COLO 205 colon 47% | DU-145 prostate 38% | K-562 leukemia 37.1% | MALME-3M melanoma 48.6% | MDA-MB-231 breast 54.6% | RXF 393 renal 44.1% | SF-268 CNS 34.2% | SF-295 CNS 42.9% | SF-539 CNS 23.7% | UACC-257 melanoma 49.1%
active: NCI-H460 lung 6.79%

C/C(=N\NC(N)=S)c1nc2ccc(Cl)cc2[nH]1
inactive: NCI-H23 lung 75.4% | NCI-H226 lung 46.3% | NCI-H322M lung 70% | HOP-62 NSCLC 43% | NCI-H460 lung 15.3% | HOP-92 NSCLC 79.5% | NCI-H522 lung 34% | A549/ATCC NSCLC 34.4% | 786-0 renal 31.2% | COLO 205 colon 45% | DU-145 prostate 34.1% | K-562 leukemia 39.5% | MALME-3M melanoma 113% | MDA-MB-231 breast 63.2% | RXF 393 renal 48.9% | SF-268 CNS 33.2% | SF-295 CNS 44.8% | SF-539 CNS 43% | UACC-257 melanoma 68.8%

COc1ccc(-c2nc3sc4c(c3c(=O)[nH]2)CCCC4)c2ccccc12
active: NCI-H460 lung 0.61% | NCI-H522 lung 1.5% | COLO 205 colon -32.9% | DU-145 prostate 0.642% | K-562 leukemia 5.12% | SF-295 CNS -18.7% | SF-539 CNS -57.7%
inactive: NCI-H23 lung 32.6% | NCI-H226 lung 50.8% | NCI-H322M lung 37.6% | HOP-62 NSCLC 10.4% | HOP-92 NSCLC 12.3% | A549/ATCC NSCLC 15.8% | 786-0 renal 10.6% | MALME-3M melanoma 41.8% | MDA-MB-231 breast 10.5% | RXF 393 renal 17.3% | SF-268 CNS 24.6% | UACC-257 melanoma 56.8%
